ELG1 genotox: qHTS screen for small molecules that induce genotoxicity in human embryonic kidney (HEK293T) cells expressing luciferase-tagged ELG1. HEK293T ELG1-luciferase reporter, luminescence, 16 h. Potency, µM (top dose mostly 46 µM), for the others: at the top dose activity change, positive = activation, hits mostly activators. actives 1.3% (n = 330,000). AID 504466, 2011; note: % of control where 0% means no effect; nearly all actives have a fitted effect of over 60% in size
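Genotoxic stress is detected as increased luminescence from luciferase-tagged ELG1 in HEK293T cells, measured with ONE-Glo after a 16 hr treatment at 37 °C.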
FLuc modulator: qHTS profiling assay for firefly luciferase inhibitor/activator using purifed enzyme and Km concentrations of substrates (counterscreen for miR-21 project). Luciferin 4-monooxygenase (Photinus pyralis), P08659. purified FLuc, Km substrates, luminescence inhibition. Potency, µM (doses to about 57.5 µM), for the others: top-dose activity change, negative = inhibition, actives largely listed as inhibitors. actives 6.9% (n = 360,000);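 note: plate controls were vehicle for no effect and reference inhibitor for full effect; nearly all actives have a fitted effect of over 55% in size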
Target sequence (P08659 whole entry, looked up): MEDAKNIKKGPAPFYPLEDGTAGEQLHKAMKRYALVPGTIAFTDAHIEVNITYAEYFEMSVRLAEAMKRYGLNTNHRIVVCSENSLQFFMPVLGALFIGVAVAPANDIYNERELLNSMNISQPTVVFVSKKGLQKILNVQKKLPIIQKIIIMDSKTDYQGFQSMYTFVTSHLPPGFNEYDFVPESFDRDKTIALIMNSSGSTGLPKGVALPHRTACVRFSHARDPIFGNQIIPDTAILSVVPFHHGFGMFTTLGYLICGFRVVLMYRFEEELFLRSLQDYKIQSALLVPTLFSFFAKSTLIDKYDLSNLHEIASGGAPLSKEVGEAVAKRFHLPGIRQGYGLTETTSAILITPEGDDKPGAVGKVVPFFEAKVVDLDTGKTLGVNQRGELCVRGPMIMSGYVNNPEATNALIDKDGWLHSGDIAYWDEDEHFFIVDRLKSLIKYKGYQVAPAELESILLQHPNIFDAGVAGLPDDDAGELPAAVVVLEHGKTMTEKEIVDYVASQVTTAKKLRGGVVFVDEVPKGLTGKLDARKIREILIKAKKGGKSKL
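Biochemical qHTS of compounds, final roughly 60 µM downward over six points, against 10 nM purified firefly luciferase using Km concentrations of substrates (10 uM D-luciferin, 10 uM ATP) in Tris acetate pH 7.5 buffer; luminescence output.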
NPC1 prom act: qHTS Assay for NPC1 Promoter Activators; actives 2.4% (n = 320,000); Potency, µM (highest dose often 9.22 µM), inactives show at the top dose activation, most hits filed as activators; Huh7 NPC1 promoter luciferase reporter, 24 h; AID 485313, 2010; note: % of control where 0% means no effect; nearly all actives have a fitted effect of over 60% in size
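Luminescence from an NPC1 promoter-driven luciferase reporter in stably transfected Huh7 cells was measured after 24 h compound treatment at 37 °C, followed by 10 min ambient incubation with luciferase detection reagent.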
Rab9 prom act: qHTS Assay for Rab9 Promoter Activators | Potency, µM (highest dose often 9.22 µM), for the others: at the highest dose activation, negative = inhibition, usual class: activators | actives 2.8% (n = 320,000) | Huh7 Rab9 promoter-luciferase reporter, luminescence, 24 h; note: % of control where 0% means no effect; nearly all actives have a fitted effect of over 60% in size
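Huh7 reporter line, Rab9 promoter upstream of luciferase. Compound exposure 24 h at 37 °C in reduced-serum medium with 10% FBS. Read-out: luminescence.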
p53 reactivator: qHTS assay for re-activators of p53 using a Luc reporter; H1299 p53-A138V BP100-luciferase reporter, luminescence, 24 h; Potency, µM (doses to about 92.2 µM), inactives show at the highest dose activity change, positive = activation, usual class: activators; actives 0.063% (n = 320,000); note: % of control where 0% means no effect; nearly all actives have a fitted effect of over 45% in size
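H1299 (p53-null), stable ts p53-A138V + BP100-Luc; 1000 cells/well, Opti-MEM/10% FBS; cpd 4 pt, 1:5; 24 h, 37 deg C, 5% CO2; detection reagent 10 min RT; luminescence.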
SMN2 splice enh: qHTS Assay for Enhancers of SMN2 Splice Variant Expression | actives 2.8% (n = 210,000) | HEK293 SMN2-luciferase splicing reporter, luminescence, 30-36 h | AID 1458, 2008 | Potency, µM (series often up to 46.1 µM), without a hit: top-dose activity change, positive = activation, usual class: activators; note: % of control where 0% means no effect; nearly all actives have a fitted effect of over 55% in size
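qHTS luciferase splicing reporter: luminescence rises when SMN2 exon 7 is included in transfected HEK293 cells. Compound exposure lasted 30-36 h at 37C, with 4.5 mM final sodium butyrate as control, followed by a ONE-Glo read.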
Active calls of the source: *; ? = inconclusive; . = not tested or not shown; [ ] = another dose, or the depositor's remark. This is a sample that favours compounds with a hit; in the whole collection about 7.4% have one here. Calls come from the whole dose curve; as a rule, active = well fitted curve in the direction sought with a large enough effect; inconclusive = small, poorly fitted or top-dose-only effect, or another doubt; inactive = no such curve, though single readings can be large; an effect the other way counts as inactive or inconclusive. Potency is the fitted concentration of half-maximal effect.

SMILES | ELG1 genotox | FLuc modulator | NPC1 prom act | Rab9 prom act | p53 reactivator | SMN2 splice enh
O=C(CN1CCC(NC(=O)Nc2ccccc2)CC1)Nc1ccc([N+](=O)[O-])cc1 | -10.7% | 2.6% | 2.2% | -1.8% | -0.2% | .
CCOc1ccc(C(=O)NC(=S)Nc2cccnc2)cc1 | 9.5% | ? | ? | 2.82µM* | ? | ?
CN(CC(=O)Nc1ccc(Cl)c(Cl)c1)C(=O)CNC(=O)Cc1ccccc1 | 4.1% | -12.1% | -3.7% | -3.8% | -12.3% | .
CCN(CC)C(=O)Cc1cc(C(=O)O)c2ccccc2n1 | 0.1% | 4.4%[2.3 µM] | 2.2% | 10.4% | -3.4% | .
O=C(N/N=C/c1ccc([N+](=O)[O-])o1)c1cc(-c2cccc(Br)c2)nc2ccccc12 | -3.3% | 4.78µM* | -0.1% | 22.7% | 0.0% | -63.9%
COc1ccc(CN2CCc3c(c(=O)n4ncc(C(=O)N5CCN(c6ccccc6OC)CC5)c4n3C)C2)cc1 | . | -16.6% | . | . | . | .
O=C(Nc1ccc(NC(=O)c2ccccc2Cl)nc1)c1ccco1 | 11.3% | ? | -27.9% | ? | ? | .
O=C(N1CCOCC1)N1CCN(c2nc(-c3ccc(F)cc3)cs2)CC1 | -2.2% | 10.7µM* | -0.2% | 1.0% | 4.5% | -0.5%
O=c1oc2ccccc2cc1-c1nc(-c2ccccc2)no1 | ? | 0.536µM* | 0.447µM* | 1.12µM* | ? | 11.2µM*
CCOC(=O)C1CCN(c2nc(C)cc(C)c2C#N)CC1 | -1.4% | 3.3% | -1.9% | -1.7% | -0.5% | -0.7%
COc1ccccc1CN1CC[C@@]2(CCCN(C(=O)c3cnccn3)C2)C1 | . | . | . | . | . | 5.1%
O=C1NC(=Nc2cccnc2)S/C1=C/c1ccc(F)cc1 | 2.8% | 10.7µM* | -3.7% | -5.7% | 7.4% | .
O=C(Nc1ccccc1F)c1ccc2c(Cl)c3c(nc2c1)CCC3 | . | 0.151µM* | . | . | . | ?
COc1cccc(-c2nc(CS(=O)(=O)CC(=O)N3CCN(c4ccccc4)CC3)c(C)o2)c1 | . | -0.5% | . | . | . | -7.2%
CSc1nc2ccc(NC(=O)c3cccs3)cc2s1 | 16.7% | . | . | . | ? | .
CCn1cc(Br)c(C(=O)Nc2cccc(SC)c2)n1 | ? | 23.9µM* | 24.6% | ? | 18.9% | 35.5µM*
CCCCc1ccc(NC(=O)Cn2nnc3sc4c(c3c2=O)CCC(C)C4)cc1 (stereo not given) | . | ? | . | . | . | -4.5%
COc1ccc2cc3cc(C(=O)NC4CC4)sc3nc2c1 | ? | 0.675µM* | 0.447µM* | 0.316µM* | ? | .
COc1ccc(OC)c(/C=C2\SC(N3CCCCC3)=NC2=O)c1 | -0.3% | 19µM* | 21.2% | -5.0% | -2.1% | .
CCn1c(/C=C/c2cc[n+](C)cc2)nc2ccccc21 | -4.0% | 1.7% | 8.3% | 4.6% | . | .
C/C(CC(=O)Nc1ccc(Cl)c(C(F)(F)F)c1)=N\NC(=O)c1ccccc1O | -5.8% | 16.9µM* | 0.6% | -0.6% | ? | 9.8%[1.84 µM]
O=C(NC(N1CCOCC1)C(Cl)(Cl)Cl)c1ccc(Br)cc1 (stereo not given) | -2.4% | 0.2% | -3.1% | 1.2% | -2.8% | 7.8%
Cc1ccccc1OCc1nc2ccccc2[nH]1 | ? | 4.78µM* | ? | 1.78µM* | 2.6% | .

Compound activity deposited in PubChem by National Center for Advancing Translational Sciences (NCATS).
